# Compounds without any hit were thinned out: in the full panel of roughly 83,000, 20% have a hit.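 Single-concentration screen, 48 h exposure, 96-well plates. Endpoint: percent growth. Below 10 = active.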 Unmarked numbers belong to inactive results. Active and inactive are the calls of the source.
# What was measured:
# Assay in all cases: NCI-60 one-dose screen, 48 h (100 = growth as untreated, 0 = no growth, -100 = all killed)
# SK-MEL-2 melanoma = tested on: SK-MEL-2 melanoma
# EKVX NSCLC = tested on: EKVX NSCLC
# SN12C renal = tested on: SN12C renal
# UO-31 renal = tested on: UO-31 renal
# TK-10 renal = tested on: TK-10 renal
# ACHN renal = tested on: ACHN renal
# CAKI-1 renal = tested on: CAKI-1 renal
# A498 renal = tested on: A498 renal
# CCRF-CEM leukemia = tested on: CCRF-CEM leukemia
# MOLT-4 leukemia = tested on: MOLT-4 leukemia
# SR leukemia = tested on: SR leukemia
# RPMI-8226 leukemia = tested on: RPMI-8226 leukemia
# OVCAR-8 ovarian = tested on: OVCAR-8 ovarian
# OVCAR-4 ovarian = tested on: OVCAR-4 ovarian
# SK-OV-3 ovarian = tested on: SK-OV-3 ovarian
# OVCAR-3 ovarian = tested on: OVCAR-3 ovarian
# HS 578T breast = tested on: HS 578T breast
# NCI/ADR-RES ovarian = tested on: NCI/ADR-RES ovarian
# OVCAR-5 ovarian = tested on: OVCAR-5 ovarian
# IGROV1 ovarian = tested on: IGROV1 ovarian
structure (smiles),measurement,setting,value
Cc1[nH]c(-c2nc3ccccc3[nH]2)c(C)c1C(=O)NC(C)C1CCCCC1 (stereo not given),growth,SK-MEL-2 melanoma; 10 µM,87.2%
same,growth,SK-MEL-2 melanoma; 100 µM,-81.6% (active)
same,growth,EKVX NSCLC; 10 µM,93.2%
same,growth,EKVX NSCLC; 100 µM,-84.9% (active)
same,growth,SN12C renal; 10 µM,86.1%
same,growth,SN12C renal; 100 µM,-89.7% (active)
same,growth,UO-31 renal; 10 µM,89%
same,growth,UO-31 renal; 100 µM,-97.8% (active)
same,growth,TK-10 renal; 10 µM,103%
same,growth,TK-10 renal; 100 µM,-91% (active)
same,growth,ACHN renal; 10 µM,99%
same,growth,ACHN renal; 100 µM,-90.9% (active)
same,growth,CAKI-1 renal; 10 µM,85.8%
same,growth,CAKI-1 renal; 100 µM,-97.2% (active)
same,growth,A498 renal; 10 µM unless noted,-93.3% [100 µM] (active)
same,growth,CCRF-CEM leukemia; 10 µM,81.3%
same,growth,CCRF-CEM leukemia; 100 µM,-72.7% (active)
same,growth,MOLT-4 leukemia; 10 µM,72.4%
same,growth,MOLT-4 leukemia; 100 µM,-51.3% (active)
same,growth,SR leukemia; 10 µM,69%
same,growth,SR leukemia; 100 µM,-44.3% (active)
same,growth,RPMI-8226 leukemia; 10 µM unless noted,-65.3% [100 µM] (active)
same,growth,OVCAR-8 ovarian; 10 µM,96.9%
same,growth,OVCAR-8 ovarian; 100 µM,-61.5% (active)
same,growth,OVCAR-4 ovarian; 10 µM,92.1%
same,growth,OVCAR-4 ovarian; 100 µM,-84.1% (active)
same,growth,SK-OV-3 ovarian; 10 µM unless noted,-77.6% [100 µM] (active)
same,growth,OVCAR-3 ovarian; 10 µM,90%
same,growth,OVCAR-3 ovarian; 100 µM,-86.9% (active)
same,growth,HS 578T breast; 10 µM,82.8%
same,growth,HS 578T breast; 100 µM,-39% (active)
same,growth,NCI/ADR-RES ovarian; 10 µM,85.5%
same,growth,NCI/ADR-RES ovarian; 100 µM,-79.7% (active)
CCCCCCCCCCCCCCCc1ccc(Cl)c(O)c1Cl (tested in a mixture with another compound),growth,SK-MEL-2 melanoma; 0.25 µM,57.4%
same,growth,SK-MEL-2 melanoma; 10 µM,88.2%
same,growth,SN12C renal; 0.25 µM,12.5%
same,growth,SN12C renal; 10 µM,89.7%
same,growth,UO-31 renal; 0.25 µM,63.4%
same,growth,UO-31 renal; 10 µM,93.6%
same,growth,TK-10 renal; 0.25 µM,68.9%
same,growth,TK-10 renal; 10 µM,115%
same,growth,ACHN renal; 0.25 µM,34%
same,growth,ACHN renal; 10 µM,108%
same,growth,CAKI-1 renal; 0.25 µM,32%
same,growth,CAKI-1 renal; 10 µM,94.8%
same,growth,A498 renal; 0.25 µM,43.5%
same,growth,A498 renal; 10 µM,125%
same,growth,CCRF-CEM leukemia; 0.25 µM,18.3%
same,growth,CCRF-CEM leukemia; 10 µM,93%
same,growth,SR leukemia; 0.25 µM,4.53% (active)
same,growth,SR leukemia; 10 µM,79.6%
same,growth,RPMI-8226 leukemia; 10 µM unless noted,29.8% [0.25 µM]
same,growth,OVCAR-5 ovarian; 0.25 µM,78.5%
same,growth,OVCAR-5 ovarian; 10 µM,106%
same,growth,OVCAR-4 ovarian; 0.25 µM,65%
same,growth,OVCAR-4 ovarian; 10 µM,115%
same,growth,SK-OV-3 ovarian; 0.25 µM,53.5%
same,growth,SK-OV-3 ovarian; 10 µM,111%
same,growth,IGROV1 ovarian; 0.25 µM,28.7%
same,growth,IGROV1 ovarian; 10 µM,97.4%
same,growth,OVCAR-3 ovarian; 0.25 µM,65.3%
same,growth,OVCAR-3 ovarian; 10 µM,112%
same,growth,HS 578T breast; 0.25 µM,63.9%
same,growth,HS 578T breast; 10 µM,105%
same,growth,NCI/ADR-RES ovarian; 0.25 µM,94.8%
same,growth,NCI/ADR-RES ovarian; 10 µM,96.5%
CCc1ccccc1-n1c(N)c(C#N)c(-c2ccc(OC)c(OC)c2)c(C#N)c1=O,growth,SK-MEL-2 melanoma; 10 µM,108%
same,growth,SK-MEL-2 melanoma; 100 µM,38%
same,growth,EKVX NSCLC; 10 µM,106%
same,growth,EKVX NSCLC; 100 µM,29.1%
same,growth,SN12C renal; 10 µM,109%
same,growth,SN12C renal; 100 µM,19.8%
same,growth,UO-31 renal; 10 µM,85.2%
same,growth,UO-31 renal; 100 µM,37.1%
same,growth,TK-10 renal; 10 µM,114%
same,growth,TK-10 renal; 100 µM,2.47% (active)
same,growth,ACHN renal; 10 µM,95.8%
same,growth,ACHN renal; 100 µM,16.1%
same,growth,CAKI-1 renal; 10 µM,97.5%
same,growth,CAKI-1 renal; 100 µM,50.3%
same,growth,A498 renal; 10 µM,120%
same,growth,A498 renal; 100 µM,42.6%
same,growth,CCRF-CEM leukemia; 10 µM,112%
same,growth,CCRF-CEM leukemia; 100 µM,101%
same,growth,MOLT-4 leukemia; 10 µM,95.7%
same,growth,MOLT-4 leukemia; 100 µM,111%
same,growth,SR leukemia; 10 µM unless noted,83% [100 µM]
same,growth,RPMI-8226 leukemia; 10 µM,112%
same,growth,RPMI-8226 leukemia; 100 µM,87.7%
same,growth,OVCAR-8 ovarian; 10 µM,109%
same,growth,OVCAR-8 ovarian; 100 µM,-24.4% (active)
same,growth,OVCAR-5 ovarian; 10 µM,107%
same,growth,OVCAR-5 ovarian; 100 µM,48.6%
same,growth,OVCAR-4 ovarian; 10 µM,113%
same,growth,OVCAR-4 ovarian; 100 µM,28%
same,growth,SK-OV-3 ovarian; 10 µM,111%
same,growth,SK-OV-3 ovarian; 100 µM,-20.7% (active)
same,growth,IGROV1 ovarian; 10 µM,107%
same,growth,IGROV1 ovarian; 100 µM,22.2%
same,growth,OVCAR-3 ovarian; 10 µM,113%
same,growth,OVCAR-3 ovarian; 100 µM,13.4%
same,growth,HS 578T breast; 10 µM,116%
same,growth,HS 578T breast; 100 µM,27.2%
same,growth,NCI/ADR-RES ovarian; 10 µM,111%
same,growth,NCI/ADR-RES ovarian; 100 µM,22.1%
